Results: PubChem BioAssay (NCI)
Where “and” joins values, the source holds several entries; their conditions need not be identical. Equal entries are not always repeated. Compounds without any hit were thinned out: in the full panel of roughly 79,000, 15% have a hit. Calls of active or inactive are those of the source. No stated cut-off is given here; in the data, active means growth inhibition above about 70%; inactive means the rest.

How the values were obtained:
[1] = NCI Yeast Anticancer Drug Screen. Data for the wt2 strain (AID 169);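 further: 0% = growth of vehicle-treated yeast cultures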; details: S. cerevisiae wt2 strain growth inhibition, hits give high values
Method in brief: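 Against vehicle-treated controls, the growth of yeast exposed to each compound was compared, and the inhibition was recorded.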

[2] = NCI Yeast Anticancer Drug Screen. Data for the mlh1 strain (AID 171);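 further: 0% = growth of vehicle-treated control cultures of the same strain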; details: S. cerevisiae mlh1 strain growth inhibition, hits give high values
Method in brief: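 Measured: yeast growth. Reference: vehicle-treated controls. Organism: strain with a defined alteration affecting DNA damage repair or cell cycle control, treated with compound.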

[3] = NCI Yeast Anticancer Drug Screen. Data for the sgs1 strain (AID 173);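 further: 0% = growth of vehicle-only control cultures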; details: S. cerevisiae sgs1 mutant, hits give high values
Method in brief: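 Each compound was added to cultures of the altered yeast strain. Growth was recorded, and inhibition was derived by comparison with vehicle controls.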

[4] = NCI Yeast Anticancer Drug Screen. Data for the mlh1 rad18 strain (AID 175); details: S. cerevisiae mlh1 rad18 strain growth inhibition, hits give high values
Method in brief: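 Genetically defined yeast (DNA repair-deficient) exposed to compounds; growth inhibition determined relative to vehicle.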

[5] = NCI Yeast Anticancer Drug Screen. Data for the rad18 strain (AID 177); details: S. cerevisiae rad18 mutant growth inhibition, hits give high values
Method in brief: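 Vehicle-treated cultures served as the baseline for scoring compound-induced growth inhibition in DNA-repair-mutant yeast.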

[6] = NCI Yeast Anticancer Drug Screen. Data for the rad52 strain (AID 147);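 further: 0% = growth of vehicle-treated control cultures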; details: S. cerevisiae rad52 mutant growth inhibition, hits give high values
Method in brief: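 The repair-mutant yeast strain was incubated with compounds, then growth was read and inhibition derived relative to vehicle.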

[7] = NCI Yeast Anticancer Drug Screen. Data for the wt1 strain (AID 149);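 further: 0% = growth of vehicle-treated wt1 cultures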; details: S. cerevisiae wt1 strain (SPY 50644) growth inhibition, hits give high values
Method in brief: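 wt1 strain grown with compound or vehicle; inhibition taken from the growth difference.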

[8] = NCI Yeast Anticancer Drug Screen. Data for the rad50EPP+ strain (AID 151);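 further: 0% = growth of vehicle-treated control cultures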; details: S. cerevisiae rad50 mutant strain, hits give high values
Method in brief: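 Vehicle-normalised growth inhibition; rad50EPP+ yeast strain, altered in DNA damage repair, compound-treated.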

[9] = NCI Yeast Anticancer Drug Screen. Data for the mgt1 strain (AID 153); details: S. cerevisiae mgt1 mutant growth inhibition, hits give high values
Method in brief: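 Vehicle-normalized growth inhibition is determined in mgt1 yeast, a strain selected for a defined alteration in DNA repair or cell cycle control.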

[10] = NCI Yeast Anticancer Drug Screen. Data for the rad50 strain (AID 155);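 further: 0% = growth of vehicle-only cultures of the same strain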; details: S. cerevisiae rad50 strain growth inhibition, hits give high values
Method in brief: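 DNA repair mutant yeast, compound exposure, growth read-out; inhibition is taken relative to vehicle.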

[11] = NCI Yeast Anticancer Drug Screen. Data for the mec2-1 strain (AID 157); details: S. cerevisiae mec2-1 strain, hits give high values
Method in brief: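 Mutant yeast (mec2-1) grown with compound; growth inhibition relative to vehicle control reported.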

[12] = NCI Yeast Anticancer Drug Screen. Data for the rad14 strain (AID 159);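 further: 0% = growth of vehicle-treated control cultures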; details: S. cerevisiae rad14 strain growth inhibition, hits give high values
Method in brief: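 DNA repair-defective yeast, compound-exposed; % growth inhibition derived by comparison with vehicle-treated controls.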

[13] = NCI Yeast Anticancer Drug Screen. Data for the sgs1 mgt1 strain (AID 161);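 further: 0% = growth of cultures given vehicle only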; details: S. cerevisiae sgs1 mgt1 strain, hits give high values
Method in brief: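 Compounds are added to genetically altered yeast, and growth is compared with cultures given vehicle alone to give percent inhibition.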

[14] = NCI Yeast Anticancer Drug Screen. Data for the CLN2oe strain (AID 163);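 further: 0% = growth of vehicle-only control cultures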; details: S. cerevisiae CLN2oe strain, hits give high values
Method in brief: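 Compounds are applied to yeast harbouring a defined cell-cycle control change; reduced growth compared with vehicle-treated controls gives the value.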

[15] = NCI Yeast Anticancer Drug Screen. Data for the cln2 rad14 strain (AID 165);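 further: 0% = growth equal to vehicle treated cultures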; details: S. cerevisiae cln2 rad14 strain, hits give high values
Method in brief: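 Readout is yeast growth inhibition versus vehicle-treated controls, using a strain with cln2 and rad14 alterations exposed to compound.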

[16] = NCI Yeast Anticancer Drug Screen. Data for the bub3 strain (AID 167); details: S. cerevisiae bub3 mutant strain, hits give high values
Method in brief: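 In this screen, a yeast mutant lacking normal mitotic checkpoint function is challenged with compound. Relative growth versus vehicle gives the inhibition value.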

[17] = at 5.0 µM (retest, dose inferred, filed as 0.5)
[18] = at 50.0 µM (retest, dose inferred, filed as 5.0)

Measured: growth inhibition

C[N+](CCCl)(CCCl)Cc1cccc2cccc([N+](=O)[O-])c12
active: [3]; at 100.0 µM 77% | [4]; [18] 81% | [4]; at 50.0 µM 77.4% | [5]; at 11.0 µM 91% | [5]; at 33.0 µM 95% | [5]; at 100.0 µM 96%
inactive: [1]; at 1.2 µM -10% | [1]; at 3.7 µM -6% | [1]; at 11.0 µM -10% | [1]; at 33.0 µM -1% | [1]; at 100.0 µM 23% | [2]; at 1.2 µM 7% | [2]; at 3.7 µM -2% | [2]; at 11.0 µM -1% | [2]; at 33.0 µM 4% | [2]; at 100.0 µM 21% | [3]; at 1.2 µM 20% | [3]; at 3.7 µM 19% | [3]; at 11.0 µM 41% | [3]; at 33.0 µM 63% | [4]; [17] 31% | [5]; at 1.2 µM 11% | [5]; at 3.7 µM 56%

S=C1NC2(CCCCC2)NC12CCCCC2
inactive: [6]; at 1.2 µM -1% | [6]; at 3.7 µM -5% | [6]; at 11.0 µM -3% | [6]; at 33.0 µM 2% | [6]; at 100.0 µM -1% | [7]; at 1.2 µM -2% | [7]; at 3.7 µM -3% | [7]; at 11.0 µM 3% | [7]; at 33.0 µM 8% | [7]; at 100.0 µM 13% | [8]; at 1.2 µM -2% | [8]; at 3.7 µM 0% | [8]; at 11.0 µM 2% | [8]; at 33.0 µM 8% | [8]; at 100.0 µM 7% | [9]; at 1.2 µM -2% | [9]; at 3.7 µM -8% | [9]; at 11.0 µM 5% | [9]; at 33.0 µM 17% | [9]; at 100.0 µM 10% | [10]; at 1.2 µM 0% | [10]; at 3.7 µM 9% | [10]; [17] 11% | [10]; at 11.0 µM 19% | [10]; at 33.0 µM 19% | [10]; [18] 33% | [10]; at 50.0 µM 44.9% | [10]; at 100.0 µM 11% | [11]; at 1.2 µM -12% | [11]; at 3.7 µM -19% | [11]; [17] 3% | [11]; at 11.0 µM -18% | [11]; at 33.0 µM -1% | [11]; [18] 23% | [11]; at 50.0 µM 4.85% | [11]; at 100.0 µM 2% | [12]; at 1.2 µM -2% | [12]; at 3.7 µM -7% | [12]; at 11.0 µM -1% | [12]; at 33.0 µM 0% | [12]; at 100.0 µM 3% | [13]; [17] 30% | [13]; [18] 69% | [13]; at 50.0 µM 13.8% | [14]; at 1.2 µM -7% | [14]; at 3.7 µM -3% | [14]; at 11.0 µM -2% | [14]; at 33.0 µM 6% | [14]; at 100.0 µM 9% | [15]; [17] -30% | [15]; [18] 2% | [15]; at 50.0 µM -2% | [16]; at 1.2 µM -18% | [16]; at 3.7 µM -14% | [16]; [17] 16% | [16]; at 11.0 µM 3% | [16]; at 33.0 µM 2% | [16]; [18] 20% | [16]; at 50.0 µM 14.5% | [16]; at 100.0 µM 6% | [1]; at 1.2 µM -2% | [1]; at 3.7 µM -2% | [1]; at 11.0 µM 3% | [1]; at 33.0 µM 14% | [1]; at 100.0 µM 16% | [2]; at 1.2 µM -6% | [2]; at 3.7 µM -5% | [2]; at 11.0 µM 0% | [2]; at 33.0 µM 1% | [2]; at 100.0 µM -2% | [3]; at 1.2 µM -1% | [3]; at 3.7 µM -3% | [3]; at 11.0 µM 2% | [3]; at 33.0 µM 8% | [3]; at 100.0 µM 12% | [4]; [17] -9% | [4]; [18] 49% | [4]; at 50.0 µM 27.3% | [5]; at 1.2 µM -3% | [5]; at 3.7 µM -1% | [5]; at 11.0 µM 15% | [5]; at 33.0 µM 24% | [5]; at 100.0 µM 7%

N#CC(C#N)=Cc1ccc(C#N)cc1
active: [10]; [18] 90% | [4]; [18] 76%
inactive: [6]; at 1.2 µM 0% | [6]; at 3.7 µM -4% | [6]; at 11.0 µM -1% | [6]; at 33.0 µM 0% | [6]; at 100.0 µM 11% | [7]; at 1.2 µM -2% | [7]; at 3.7 µM -2% | [7]; at 11.0 µM -3% | [7]; at 33.0 µM -2% | [7]; at 100.0 µM 3% | [8]; at 1.2 µM -2% | [8]; at 3.7 µM -2% | [8]; at 11.0 µM 0% | [8]; at 33.0 µM 0% | [8]; at 100.0 µM 0% | [9]; at 1.2 µM -2% | [9]; at 3.7 µM -2% | [9]; at 11.0 µM 0% | [9]; at 33.0 µM -3% | [9]; at 100.0 µM 1% | [10]; at 1.2 µM 1% | [10]; at 3.7 µM -4% | [10]; [17] -109% | [10]; at 11.0 µM 2% | [10]; at 33.0 µM 10% | [10]; at 50.0 µM -6.65% and 24.1% | [10]; at 100.0 µM 9% | [11]; at 1.2 µM 3% | [11]; at 3.7 µM 0% | [11]; [17] -47% | [11]; at 11.0 µM 6% | [11]; at 33.0 µM 3% | [11]; [18] 15% | [11]; at 50.0 µM -8.25% and 5.55% | [11]; at 100.0 µM 7% | [12]; at 1.2 µM 1% | [12]; at 3.7 µM 1% | [12]; at 11.0 µM 2% | [12]; at 33.0 µM 6% | [12]; at 100.0 µM 16% | [13]; [17] -56% | [13]; [18] 62% | [13]; at 50.0 µM -16.8% and -0.4% | [14]; at 1.2 µM -4% | [14]; at 3.7 µM -2% | [14]; at 11.0 µM 1% | [14]; at 33.0 µM 0% | [14]; at 100.0 µM 11% | [15]; [17] -60% | [15]; [18] -7% | [15]; at 50.0 µM 50.4% and 4.05% | [16]; at 1.2 µM -4% | [16]; at 3.7 µM -8% | [16]; [17] -65% | [16]; at 11.0 µM -7% | [16]; at 33.0 µM -7% | [16]; [18] 51% | [16]; at 50.0 µM -0.75% and 31.1% | [16]; at 100.0 µM 7% | [1]; at 1.2 µM -1% | [1]; at 3.7 µM -1% | [1]; at 11.0 µM -1% | [1]; at 33.0 µM 1% | [1]; at 100.0 µM 5% | [2]; at 1.2 µM 8% | [2]; at 3.7 µM -4% | [2]; at 11.0 µM -1% | [2]; at 33.0 µM 1% | [2]; at 100.0 µM 2% | [3]; at 1.2 µM -1% | [3]; at 3.7 µM -2% | [3]; at 11.0 µM -2% | [3]; at 33.0 µM -2% | [3]; at 100.0 µM 14% | [4]; [17] -109% | [4]; at 50.0 µM -24.6% and 16.7% | [5]; at 1.2 µM -1% | [5]; at 3.7 µM -1% | [5]; at 11.0 µM -1% | [5]; at 33.0 µM 0% | [5]; at 100.0 µM 9%
